# Experimental data published in paper PMC4336329 (PLoS ONE, 2015).
# Screen size: about 310,000 compounds; about 14,000 (4.5%) showed an effect of 50% or more. Effects have a minus sign here. For the sample, strong results were picked, then their nearest neighbours and some compounds at random.
# Target: human ether-à-go-go-related gene (hERG) potassium channel (human, UniProt Q12809)
# Assay: primary screen, population patch clamp on CHO cells stably expressing hERG; higher = less effect of the substance
# 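Note: peak tail current of the secondary pulse compared with the same well before compound.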
# Sequence of human ether-à-go-go-related gene (hERG) potassium channel (Q12809 whole entry, looked up): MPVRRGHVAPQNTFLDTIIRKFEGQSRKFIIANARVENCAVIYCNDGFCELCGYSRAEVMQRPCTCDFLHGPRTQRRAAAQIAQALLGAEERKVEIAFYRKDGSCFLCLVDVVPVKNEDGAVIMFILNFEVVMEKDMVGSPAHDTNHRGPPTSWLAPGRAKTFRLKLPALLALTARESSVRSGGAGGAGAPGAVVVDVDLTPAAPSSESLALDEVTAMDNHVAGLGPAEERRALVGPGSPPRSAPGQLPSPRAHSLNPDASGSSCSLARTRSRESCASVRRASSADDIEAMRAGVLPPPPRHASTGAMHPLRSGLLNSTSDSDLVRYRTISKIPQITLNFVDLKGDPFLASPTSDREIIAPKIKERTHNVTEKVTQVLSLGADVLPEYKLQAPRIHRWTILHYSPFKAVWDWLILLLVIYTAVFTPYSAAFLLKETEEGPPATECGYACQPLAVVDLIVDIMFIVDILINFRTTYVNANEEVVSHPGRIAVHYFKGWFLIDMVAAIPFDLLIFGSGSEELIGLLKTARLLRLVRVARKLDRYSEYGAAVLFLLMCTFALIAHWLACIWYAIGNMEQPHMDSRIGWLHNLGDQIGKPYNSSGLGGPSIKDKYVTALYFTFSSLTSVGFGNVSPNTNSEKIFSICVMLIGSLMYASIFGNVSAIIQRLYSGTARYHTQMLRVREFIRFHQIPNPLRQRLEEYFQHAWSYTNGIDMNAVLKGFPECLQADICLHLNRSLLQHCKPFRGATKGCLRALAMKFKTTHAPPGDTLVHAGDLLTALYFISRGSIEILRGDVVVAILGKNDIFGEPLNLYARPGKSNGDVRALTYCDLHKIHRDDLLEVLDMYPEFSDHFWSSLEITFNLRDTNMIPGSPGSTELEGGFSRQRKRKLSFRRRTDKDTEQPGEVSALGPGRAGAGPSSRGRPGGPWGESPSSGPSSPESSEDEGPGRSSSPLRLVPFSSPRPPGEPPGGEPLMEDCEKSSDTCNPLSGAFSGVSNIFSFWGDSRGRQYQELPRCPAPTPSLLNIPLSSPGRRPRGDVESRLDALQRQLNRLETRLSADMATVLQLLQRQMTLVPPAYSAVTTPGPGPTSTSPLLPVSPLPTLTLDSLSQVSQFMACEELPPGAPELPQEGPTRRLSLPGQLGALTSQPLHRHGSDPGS
row,Structure (SMILES),"hERG current change (%, negative = inhibition) at 10uM"
1,COc1ccc(C(CNC(=O)c2ccc(Cl)c(S(=O)(=O)N3CCCC3)c2)N2CCCC2)cc1 (centres unmarked),-57.6%
2,COc1ccccc1CN1CCN(Cc2nc(Cc3ccccc3)no2)CC1,-36%
3,Cc1cccc(NC(=S)N2CCC(N(C)CC3CCCO3)CC2)c1 (centres unmarked),-32.3%
4,CCOc1ccc(-n2c(SCC)nc3c(c2=O)SCC3)cc1,15%
5,COc1cccc(C(=O)C2CCCN(Cc3ccon3)C2)c1 (centres unmarked),8.72%
6,CCOC(=O)Cn1c2c(c(=N)c3c1CCC3)CCCC2.Cl,18.5%
7,CCOC(=O)c1[nH]c2ccccc2c1NC(=O)COC,-4.53%
8,C=CCN1C=C2C(=O)C(C)(OC(=O)C3CCCC3)C(=O)C=C2C=C1c1ccsc1 (centres unmarked),-19.4%
9,COc1ccc(N(C(C)C(=O)N/N=C/c2ccc(OC(C)C)cc2)S(C)(=O)=O)cc1 (centres unmarked),-52.4%
10,CCCOc1ccc(C(C)=O)cc1CN1CCOCC1.Cl,2.99%
11,N#Cc1c(F)cccc1N1CCN(Cc2ccc3c(c2)OCO3)CC1,-81.3%
12,CCOC(=O)c1ccccc1NC(=S)N1CCC(N2CCCCC2)CC1,-33.8%
13,COc1cc(C(=O)OCC(=O)N2CCCCC2C)ccc1OCc1c(C)noc1C (centres unmarked),6.3%
14,CSc1ccc(C(=O)C2CCCN(C(=O)Cn3cnnn3)C2)cc1 (centres unmarked),-12.8%
15,COc1ccc2oc(C(=O)OCC(=O)NCC3CCCO3)c(C)c2c1 (centres unmarked),2.35%
16,CN(CC(=O)N1CCN(c2ccc(F)cc2)CC1)S(=O)(=O)c1ccc2c(c1)c(=O)n(C)c(=O)n2C,-0.425%
17,Cc1nc2ccc(NC(=O)c3nn(CC(C)C)c(=O)c4ccccc34)cc2s1,-26%
18,COc1cc2c(cc1OC)-c1c(OC)c(OC)cc3ccnc(c13)C2=O,-30.7%
19,CCn1cc(C(=O)NCCCN2CCC(C)CC2)c(=O)c2cc(S(=O)(=O)N3CCCC3)ccc21,-7.61%
20,Cc1cc(C(=O)CN2C(=O)NC3(CCCC3)C2=O)c(C)n1-c1ccc2c(c1)OCO2,-28.5%
21,NC(=O)CCn1c(C(=O)c2ccc(Cl)cc2)c2ccccc2[n+]1[O-],-23.7%
22,O=C(NCCc1csc(-c2cccnc2)n1)c1ccccc1Br,-4.05%
23,Cc1ccc(S(=O)CCNC(=O)Cc2ccc(Cl)cc2)cc1 (centres unmarked),-8.83%
24,O=C(Nc1ccc(Br)cc1)c1cccc(OC(=S)N2CCOCC2)c1,17%
25,O=C(COC(=O)c1c(F)cccc1Cl)NC(=O)Nc1ccc2c(c1)OCCO2,12.4%
26,COc1nnc(-c2ccc(N3CCOCC3)c(NC(=O)c3ccco3)c2)c2ccccc12,-70%
27,CCOC(=O)N1CCC(NC(=O)c2cc3c(=O)[nH]c4ccccc4c3n2C)CC1,-3.23%

row,Structure (SMILES),"hERG current change (%, negative = inhibition) at 10uM"
1,COc1ccc(N(CC(=O)Nc2ccccc2C(=O)N2CCCC2)S(=O)(=O)c2ccccc2)cc1,-51.8%
2,CN(CC(=O)NCCC1=CCCCC1)S(=O)(=O)c1ccc2c(c1)c(=O)n(C)c(=O)n2C,-64.9%
3,Cc1cccc(N2CCN(C(=O)c3ccc(CNc4c(N5CCC(C)CC5)c(=O)c4=O)cc3)CC2C)c1 (centres unmarked),-10.4%
4,Cc1ccc(NC(=S)Nc2c(C)n(C)n(-c3ccccc3)c2=O)cc1Cl,-22.7%
5,CCC(C)C1(CC)C(=O)NC(=O)N=C1N (centres unmarked),36.1%
6,CCCS(=O)(=O)N1CCC(C(=O)NCCN2CCC(Cc3ccccc3)CC2)CC1,-57.6%
7,CN(CCc1ccccn1)C(=O)c1cccnc1Oc1ccc(Cl)cc1,-19.5%
8,CCN(CC)C(=O)COC(=O)c1ccc(O)cc1,7.43%
9,Cc1cc2cc(CNC(=O)Cc3ccc([N+](=O)[O-])cc3)ccc2[nH]1,-50.7%
10,Cc1ccc(-c2ccc(CCC(=O)O)n2Cc2ccco2)cc1,12.2%
11,CN1CCN(C(=S)NCCc2ccccc2)CC1.O=C(O)C(=O)O,-14.5%
12,COc1ccc(C(=O)Nc2ccc3c(c2)nc2n3CCSC2)cc1,-24.7%
13,O=C(c1cccc(S(=O)(=O)NCc2ccccc2)c1)N1CCN(c2ccc(F)cc2)CC1,-58.1%
14,COc1ccc(S(=O)(=O)NCC2CCCN(Cc3ccccc3Cl)C2)cc1 (centres unmarked),-37.9%
15,COCCN(C(=O)COC(=O)c1ccccc1Nc1ccccc1)c1c(N)n(Cc2ccccc2)c(=O)[nH]c1=O,-44.9%
16,CCOC(=O)c1c(C)n(CC(O)CN(CC)CC)c2cc(Br)c(OC)cc12.Cl (centres unmarked),-26.9%
17,CC(C)CNc1ncnc2c1sc1nc(N3CCOCC3)c3c(c12)CC(C)(C)OC3,-4.77%
18,Oc1cc2c(cc1CN1CCN(c3ccc(F)cc3)CC1)OCO2,-1.5%
19,Cc1ccc(S(=O)(=O)N[C@H](C(=O)N2CCC(C(=O)N[C@@H](CC(=O)O)C(=O)O)CC2)C(C)C)cc1,24.9%
20,CC(OCC(O)CN1CCCCC1CCO)c1ccc(Cl)cc1 (centres unmarked),4.2%
21,C/C(=N\NC(=O)CC(C)C)c1ccc(Cl)c(Cl)c1,30.7%
22,COc1ccc(S(=O)(=O)NCc2cccnc2)cc1NC(=O)c1ccc(C)cc1,-17.6%
23,C=CCNC(=O)c1ccccc1NC(=O)C1CCN(S(=O)(=O)c2ccc(SC)cc2)CC1,-70%
24,COc1ccc2oc(C(=O)NN3C(C)CCCC3C)c(C)c2c1 (centres unmarked),16.1%
25,CCOC(=O)N1CCN(c2ncnc3c2[nH]c2ccc(OC)cc23)CC1,-44.1%
26,COc1cccc(C(=O)N2CCN(CCCc3ccccc3)CC2)c1OC.O=C(O)C(=O)O,-46.7%
